# USP2a inh: inhibitors of human ubiquitin-specific protease USP2a | O75604 | USP2 core, Ub-CHOP2 coupled fluorogenic reporter, 485/531 | Potency, µM (series often up to 38.3 µM), for the others: top-dose activity change, negative = inhibition, actives largely listed as inhibitors | actives 0.01% (n = 330,000) | AID 463254;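 further: potency means the concentration at half of the fitted maximal effect; plate controls were DMSO wells for no effect and full inhibition by NEM control for full effect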
#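 Cell-free coupled assay: 10nM USP2 core preincubated 30min RT with compound in Tris-HCl pH 8.0/CaCl2/CHAPS buffer, then 25nM Ub-CHOP2 and 25nM reporter substrate; fluorescence (Ex 485/Em 531) read after 60min RT, normalized to NEM inhibition, concentration-response curves fitted.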
# ATXN viability: reduces viability in counter-screen for ATXN expression inhibitors. S2 cells (HEK-293 line with an ATXN2-luciferase reporter) viability, CellTiter-Fluor protease fluorescence, 24 h. Potency, µM (titrated, usually from 56.7 µM), actives largely listed as cytotoxic. actives 0.49% (n = 400,000). AID 651635; further: potency means the concentration at half of the fitted maximal effect; nearly all actives have a fitted effect of over 40% in size
# ATXN2 expr inh: ATXN2 expression inhibition; HEK-293 ATXN2-luciferase reporter, luminescence, 24 h; Potency, µM (top dose mostly 57 µM), without a hit: top-dose activity change, negative = inhibition, most hits filed as inhibitors; actives 0.72% (n = 360,000); AID 1745845; further: potency means the concentration at half of the fitted maximal effect; on the % scale 0 is the no-effect control and ±100 the full control effect; nearly all actives have a fitted effect of over 55% in size
#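 ATXN2-luciferase reporter cells (luciferase flanked by upstream and downstream ATXN2 gene portions) were treated 24 h at 37 °C with compounds at up to 57 uM. SteadyGlo luminescence gave expression; GF-AFC fluorescence gave viability.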
# IL-1B inflam inh: blocks inflammasome-driven IL-1 beta release; actives 4.7% (n = 360,000); AID 743279; activity change, % at 57.5 µM; THP-1 LPS/ATP IL-1B secretion, AlphaLISA, 16 h; active compounds read low; in the data active means activity change below about -50%; inconclusive means mostly about -30% to -49%; further: on the % scale 0 is the no-effect control and ±100 the full control effect
#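 THP-1 cells pretreated 1 hr with compounds (up to 57.5 uM final), then stimulated with LPS (250 ng/mL final) plus ATP (1.25 mM final); secreted IL-1B measured by AlphaLISA after 16 hr, decreased signal indicating inhibition.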
# USP1-UAF1 inh: inhibitors of human USP1/UAF1 deubiquitinase; O94782; recombinant USP1/UAF1, Ub-Rhodamine cleavage fluorescence; Potency, µM (doses to about 57.1 µM), for inactives: top-dose activity change, negative = inhibition, most hits filed as inhibitors; actives 0.23% (n = 390,000); AID 743255; further: potency means the concentration at half of the fitted maximal effect; on the % scale 0 is the no-effect control and ±100 the full control effect; nearly all actives have a fitted effect of over 60% in size
# Target sequence (O94782 whole entry, looked up): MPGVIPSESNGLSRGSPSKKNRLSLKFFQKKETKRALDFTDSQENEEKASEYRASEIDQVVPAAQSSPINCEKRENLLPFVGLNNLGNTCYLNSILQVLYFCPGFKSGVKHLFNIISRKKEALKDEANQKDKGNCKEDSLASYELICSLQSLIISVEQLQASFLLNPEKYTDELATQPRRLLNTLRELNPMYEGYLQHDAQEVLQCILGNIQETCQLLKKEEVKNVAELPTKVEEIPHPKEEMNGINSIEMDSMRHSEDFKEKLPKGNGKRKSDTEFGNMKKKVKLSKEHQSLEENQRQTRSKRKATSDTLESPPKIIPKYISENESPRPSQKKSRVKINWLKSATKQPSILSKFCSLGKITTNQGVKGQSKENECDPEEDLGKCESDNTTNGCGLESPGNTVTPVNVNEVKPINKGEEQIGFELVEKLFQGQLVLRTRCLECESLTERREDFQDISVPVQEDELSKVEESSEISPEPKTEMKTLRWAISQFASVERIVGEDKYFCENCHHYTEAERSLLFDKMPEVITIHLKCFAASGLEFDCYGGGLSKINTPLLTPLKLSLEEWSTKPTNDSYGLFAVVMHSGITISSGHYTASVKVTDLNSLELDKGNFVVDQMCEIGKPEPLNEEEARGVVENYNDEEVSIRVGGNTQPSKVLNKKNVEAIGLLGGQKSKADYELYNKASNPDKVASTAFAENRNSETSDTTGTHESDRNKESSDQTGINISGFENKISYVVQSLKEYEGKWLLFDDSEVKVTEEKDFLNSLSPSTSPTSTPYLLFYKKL
#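 USP1/UAF1 complex at 1 nM was preincubated with compound for 15 min at room temperature, then Ub-Rho substrate (150nM final) was added. Fluorescence (480/540 nm) was read kinetically, 6 reads every 60 seconds.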
# * marks the source's active call; other numbers are inactive results; i = inactive; ? = inconclusive; / = no result shown; ! = a repeat was not active; [ ] = remark or other dose. An excerpt weighted towards active compounds, which were near 4.8% of everything screened. Unless noted, the call rests on the fitted dose curve; in most records, active means well fitted curve in the direction sought with a large enough effect; inconclusive means small, poorly fitted or top-dose-only effect, or another doubt; inactive means no such curve, though single readings can be large; an effect the other way counts as inactive or inconclusive.
SMILES,USP2a inh,ATXN viability,ATXN2 expr inh,IL-1B inflam inh,USP1-UAF1 inh
COc1ccc(NC(=O)CSCC(=O)Nc2cc(Cl)ccc2N2CCCC2)cc1,-3%,i,-14%,24,-14%
NCCNC[C@@H]1COC2(CCCCCCCCCCC2)O1,2%,i,0%,-68*,-23%
COC(=O)C(C(C)=O)C1=C/C(=N\S(=O)(=O)c2ccc(C)cc2)c2ccccc2C1=O (stereo not given),4%,?,?,16,-20%
CCCS(=O)(=O)c1nc(S(=O)(=O)c2ccc(C)cc2)c(N2CCOCC2)s1,1%,i,-1%,-74*,-9%
CCOc1ccccc1Nc1nc(-c2cccnc2)cs1,0%,i,13%,-59*,-13%
O=C(c1ccc2c(c1)N(Cc1c(F)cccc1Cl)C(=O)c1ccccc1S2)N1CCOCC1,/,i,-11%,/,-17%
Cc1ccc(C)c(NC(=O)Cn2c(=O)nc(-c3ccccc3)c3ccccc32)c1,/,/,/,/,-13%
Cc1cccc(N=N/C(=C\O)C(=O)c2ccc(Br)cc2)c1,0%,/,-33%,-85*,-23%
COc1ccc(Nc2ccc(Nc3ccc(OC)cc3)nn2)cc1,-1%,i,/,26,1%
COc1ccc(OCCN2CCC(C(=O)NC(c3ccc(F)cc3)c3ncccc3C)CC2)cc1 (stereo not given),/,i,-5%,-1,/
O=C(O)CC(C(=O)O)N1C(=O)/C(=C/c2ccc(-c3nc4ccccc4s3)o2)SC1=S (stereo not given),5%,i,-15%,14,28µM*
C#CCOCCOCCOCCNc1nc(N2CCN(C(=O)CCCCCCCCCCNC(=O)Cn3cc(CCCCCN)nn3)CC2)nc(N2CCN(C(=O)CCCCCCCCCCNC(=O)[C@H](CO)n3cc(CCCCCN)nn3)CC2)n1,?,i,-13%,-71*,-15%
O=C(Cn1c2ccccc2c(=O)c2ccccc21)N/N=C/c1ccc(N2CCCC2)c([N+](=O)[O-])c1,3%,/,32µM*,8,-17%
CC1C(=O)N(Cc2cn(Cc3ccco3)nn2)CCS(=O)(=O)N1Cc1ccc(-c2ccc(Cl)cc2)cc1 (stereo not given),/,?,?,-28,-31%
COc1cc2c(cc1OC)C(c1ccc(Br)cc1)NCC2 (stereo not given),/,i,-20%,-52*,-15%
O=Cc1cn(-c2ccccc2)nc1-c1cccnc1,1%,i,-5%,-83*,0%
CCc1ccc(NC(=O)CSc2nc(NS(=O)(=O)c3ccccc3)cc(=O)[nH]2)cc1,-1%,i,-4%,-55*,-20%
COc1ccc(NC(=O)c2cccc(Oc3ccc([N+](=O)[O-])cc3Cl)c2)cc1,1%,i,-30%,39,-21%
COc1cc(-c2cc(NC(C)=O)c3ncc(-c4ccc(F)cc4)n3c2)cc(OC)c1OC,/,?,-12%,/,/
Cc1nc(NCc2cccc3c2OCO3)sc1-c1ccn(CC2CCCN(C)C2)n1 (stereo not given),/,i,/,/,/
CC(C)(C)c1nc(NC(=O)Nc2ccccc2)sc1Br,2%,?,?,-91*,?
CCOC(=O)c1nc(S(C)(=O)=O)ncc1Cl,0%,/,?,-98*,-18%
Cc1cc2c(=O)n(Cc3ccco3)c(SCC(=O)N3CCCc4ccccc43)nc2s1,4%,i,-31%,-67*,-7%
O=C1NN(c2ccc(F)cc2)C(=O)/C1=C/c1cccs1,3%,i,-31%,-51*,-12%
CCCSC(=S)c1c(C)[nH]n(-c2ccccc2)c1=O,1%,/,25µM*,-10,-13%
SMILES,USP2a inh,ATXN viability,ATXN2 expr inh,IL-1B inflam inh,USP1-UAF1 inh
CCOc1ccc(NC2=CC(=O)C(=O)c3ccccc32)cc1,/,?,-27%,-55*,25µM*
CCN(C[C@H]1N[C@@](Cc2ccccc2)(C(=O)OC)[C@H]2C(=O)N(C)C(=O)[C@@H]12)C(=O)COC,5%,i,1%,0,-8%
COC(=O)CCC(=O)OC1(C)C(=O)C2=CN(c3ccc(OC)cc3)C(c3ccc(OC)cc3)=CC2=C(Br)C1=O (stereo not given),/,i,-9%,2,?
Cc1ccccc1NC(=O)/C=C/c1cccs1,1%,i,49%,-25,-19%
CNc1ccccc1C(=O)OC(C)C(=O)Nc1ccc(Cl)cn1 (stereo not given),-1%,i,8.9µM*,-75*,-6%
c1ccc(Nc2c3c(nc4ccccc24)CCC3)cc1,1%,i,-22%,-13,-13%
NC(=S)N/N=C/c1ccc(C(F)(F)F)cc1,-1%,i,-28%,0,-10%
O=C(Cc1cc(=O)[nH][nH]1)N/N=C/c1c(Cl)cccc1Cl,0%,i,0%,-100*!,-5%
COc1ccc2c(c1)/C(=C\c1cccc(/C=C3/C(=O)Nc4ccc(OC)cc43)n1)C(=O)N2,/,/,3.2µM*,-107*,-17%
CC(C)(C)SCCNC(=O)CN(c1ccc(F)cc1)S(=O)(=O)c1ccccc1,0%,i,-25%,-14,1%
CCO[C@H]1OC(C(=O)NCc2nc3ccccc3[nH]2)=C[C@@H](c2csc3ccccc23)[C@@H]1CCCO,0%,?,-3%,-13,-20%
CC(=O)C(=Cc1ccc(-c2ccccc2)cc1)C(=O)c1ccccc1,/,/,?,-112*,/
CSc1ncc(C(=O)Nc2ccccc2C(=O)c2ccccc2)c(C)n1,/,i,6%,/,-13%
CCN(CC)CCCNC(=O)c1ccc2c(c1)N(Cc1c(F)cccc1Cl)C(=O)c1ccccc1S2,/,i,20µM*,/,-10%
CC(C)(C)OC(=O)N1CCC[C@H]1C(=O)Nc1ccc(S(=O)(=O)C(F)F)cc1,0%,i,/,23,-2%
CCOc1ccc(CN(C)C(=O)CN2C(=O)NC(c3ccccc3)(c3ccccc3)C2=O)cc1,-1%,?,/,-59*,-23%
CC1CC2=C(NC(=S)NC2c2cccc(F)c2)/C(=C/c2cccc(F)c2)C1 (stereo not given),-9%,i,-26%,-64*,-13%
c1cncc(Nc2nc(-c3cccnc3)cs2)c1,-1%,i,21%,-7,-20%
CC(C)(C)C(c1nc2ccccc2[nH]1)n1c(-c2ccsc2)nc2ccccc21 (stereo not given),/,/,/,-53*,/
COc1ccc([N+](=O)[O-])cc1NCc1ccccc1,0%,i,13%,-89*,-14%
Cc1sc2ncnc(Sc3nnnn3-c3ccccc3)c2c1C,-1%,32µM*,16µM*,-101*,-22%
N#CC(=Cc1ccc(-c2ccccc2)cc1)C(=O)c1ccccc1,/,i,9%,30,/
S=C(NCCCN1CCOCC1)NCCCN1CCOCC1,1%,i,-7%,0,0%
COc1cccc(/C=C2\SC(=O)N(CC(=O)NC3CCS(=O)(=O)C3)C2=O)c1 (stereo not given),-1%,i,19%,-6,-22%
Cc1ccc(C)c(-c2[nH]ncc2CN2CCCC(CO)(Cc3ccccc3C)C2)c1 (stereo not given),0%,i,-33%,-80*,-11%

# Screens deposited in PubChem BioAssay by National Center for Advancing Translational Sciences (NCATS).
